# Data: PubChem BioAssay AID463173 (ICCB-Longwood Screening Facility, Harvard Medical School, 2010)
# The campaign covered roughly 52,000 compounds. About 4,300 (8.3%) were called active. Rule as the data show it: active = survival mostly below about 52% (no sharp cut-off); inactive = mostly above about 56%. Shown is part of a subset that was picked to be rich in actives.
# System: DeltatarO mutant
# Assay: S. aureus survival, RN4220 and DeltatarO strains – OD600, teichoic acid synthesis inhibitors, primary screen (AID 463173)
# Conditions: S. aureus RN4220 wild type/DeltatarO growth, OD600, 18 h, stronger effect = lower value, screened at 18.75 µg/mL (by protocol)
row,Compound,survival
1,COc1ccc(NC(=O)C2CCN(S(=O)(=O)c3c(C)noc3/C=C/c3ccc(C)cc3)CC2)cc1Cl,82% (inactive)
2,Cc1ccc2c(CN3CCN(C(=O)c4ccc(F)cc4)CC3)cc(=O)oc2c1,33% (active)
3,Clc1ccc(CCNC(c2ccc(Cl)cc2)c2nnc(-c3ccccc3)o2)cc1 (centres undefined),98% (inactive)
4,CC(C)CCNC(=O)c1c[nH]c2ccc(S(=O)(=O)Nc3cccc(C(F)(F)F)c3)cc2c1=O,74% (inactive)
5,COC(=O)c1ccccc1NC(=O)Cn1c(CCC(=O)O)ccc1-c1ccc(C)cc1,45% (active)
6,COc1ccc(C2CC(=O)c3c([nH]c(C(=O)OC4CCCC4)c3C)C2)cc1OC (centres undefined),128% (inactive)
7,COc1ccc(N2C(=O)CSC23C(=O)N(CC(=O)NCCc2ccccc2)c2ccccc23)cc1 (centres undefined),94% (inactive)
8,Nc1n[nH]c2nc(C(F)(F)F)cc(=O)n12,62% (inactive)
9,O=C(NCC(c1ccco1)S(=O)(=O)c1cccs1)c1ccc(F)c(F)c1 (centres undefined),75% (inactive)
10,COc1ccccc1C(=O)NCC(=O)O,76% (inactive)
11,O=C(CSc1nc(-c2ccco2)cc(C(F)(F)F)n1)N1CCCC1,79% (inactive)
12,CCC(Sc1nc2nccnc2c(=O)n1Cc1ccccc1Cl)C(=O)NC1CCCCC1 (centres undefined),99% (inactive)
13,CCOC(=O)c1c(NC(=O)c2cc(-c3ccccc3OC)on2)sc(C)c1C,61% (inactive)
14,Cc1ccc(-n2ncc(C(=O)NCc3ccco3)c2C2CCN(C(=O)OC(C)(C)C)CC2)cc1,94% (inactive)
15,Cc1cccc(CNC(=O)c2ccc3c(c2)N(C)C(=O)C2CCCCN32)c1 (centres undefined),0% (active)
16,Cc1cc(Cl)ccc1OCC(=O)N(Cc1sccc1C)C1CCS(=O)(=O)C1 (centres undefined),74% (inactive)
17,Cc1cc(=O)[nH]c2nnc(SCCC(C)C)n12,73% (inactive)
18,Cc1ccc(C(=O)Nc2ccc(S(=O)(=O)N3CCC(c4nc5ccccc5s4)CC3)cc2)cc1,61% (inactive)
19,CCn1c(=O)cc(OCC(=O)Nc2ccc(C)c(F)c2)c2ccccc21,60% (inactive)
20,Cc1cc(C)cc(Nc2nc3cc(Cl)c(Cl)cc3nc2-n2nc(C)cc2C)c1,89% (inactive)
21,Cc1cc(C)cc(NC(=O)CSc2ccc(-c3cccs3)nn2)c1,73% (inactive)
22,Cc1ccc(Cl)cc1-n1ncc2c(NCCc3ccccc3)ncnc21,60% (inactive)
23,CCOc1ccc(NC(=O)c2ccc3c(=O)n4c(nc3c2)CCCCC4)cc1,139% (inactive)
24,CCc1ccccc1NC(=O)Nc1ccc2c(c1)N(CC)C(=O)c1ccccc1S2,41% (active)
